An excerpt weighted towards active compounds, which were near 2.7% of everything screened.
pPAFAH FP inh: pPAFAH (human) enzyme inhibition | 330,000 tested, 1.5% active | inhibition, % at 3.39 µM | Q13093 | recombinant pPAFAH, FP-rhodamine probe fluorescence polarization;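 active = inhibition above the mean inhibition across the screen plus 3 SD, cut at about 25% in these data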;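 note: inhibitors block binding of the rhodamine activity-based probe so polarization drops; 0% = enzyme with DMSO and 100% = wells lacking pPAFAH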
PAFAH1B2 FP inh: blocks human PAF acetylhydrolase 1b catalytic subunit 2; P68402; recombinant PAFAH1B2, FP-rhodamine activity probe, fluorescence polarization; inhibition, % at 3.39 µM; 340,000 tested, 1.2% active; AID 492953;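 active = inhibition above the mean of all tested compounds plus 3 SD, cut at about 24% in these data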;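 note: 0% = enzyme with DMSO and 100% = wells lacking PAFAH1B2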
TCR-CD3 inh: inhibitors of human TCR-CD3 interaction | TAMRA-labeled TCR probe fluorescence, biochemical | inhibition, % at 9.4 µM | 360,000 tested, 0.37% active; in the data active = inhibition above about 19%;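 note: recombinant mutant TCR 2C K166C tagged with TAMRA read by polarization; 0% = receptor in buffer alone and 100% = receptor with positive control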
PAFAH1B3 inh: PAFAH1B3 (human) inhibition; Q15102; recombinant PAFAH1B3, FP-rhodamine probe, fluorescence polarization; inhibition, % at 3.39 µM; 340,000 tested, 0.28% active; AID 492972;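 active = inhibition above the screen-wide average of all tested compounds plus 3 SD, cut at about 25% in these data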;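 note: 0% = enzyme with DMSO only and 100% = wells lacking PAFAH1B3 protein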
Target sequence (Q15102 whole entry, looked up): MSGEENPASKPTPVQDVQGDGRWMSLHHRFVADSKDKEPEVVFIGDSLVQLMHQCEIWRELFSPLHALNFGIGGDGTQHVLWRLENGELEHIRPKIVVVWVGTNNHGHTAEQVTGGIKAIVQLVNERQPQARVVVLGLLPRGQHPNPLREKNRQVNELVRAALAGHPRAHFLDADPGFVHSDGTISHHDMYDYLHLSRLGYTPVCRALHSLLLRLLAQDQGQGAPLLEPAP
PAFAH2 FP inh: inhibitors of human PAFAH2. Q99487. recombinant PAFAH2, FP-rhodamine activity probe, fluorescence polarization. inhibition, % at 3.39 µM. 340,000 tested, 0.99% active;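 active = inhibition above the mean over all tested compounds plus 3 SD, cut at about 30% in these data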;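 note: inhibitors block probe labeling of enzyme so polarization drops; 0% = enzyme with DMSO and 100% = wells lacking PAFAH2 protein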
* hit, by the source's call; · = no result given.

SMILES	pPAFAH FP inh	PAFAH1B2 FP inh	TCR-CD3 inh	PAFAH1B3 inh	PAFAH2 FP inh
O=C(COc1coc(CN2CCc3ccccc3C2)cc1=O)Nc1cccc(F)c1	30*	2	1	5	19
C(=C\c1ccccc1)/CN1CCN(C(CCc2ccccc2)c2nnnn2C2CCCC2)CC1 (stereo not given)	·	·	-3	·	·
CC1C/C(=N/N=C2/NC(=O)CS2)CC(C)(C)C1 (stereo not given)	4	76*	-1	-4	-5
COC(=O)C1=C(C)N(Cc2ccccc2C(F)(F)F)C(=NCc2cc(OC)c(OC)c(OC)c2)NC1c1ccccc1C(F)(F)F (stereo not given)	·	·	5	·	·
Cc1nc(NCC(c2ccccc2)N(C)C)c2c(C)c(C)sc2n1 (stereo not given)	1	5	12	8	-8
COc1cc(/C=C2\SC(=S)N(CC(=O)O)C2=O)ccc1OS(=O)(=O)c1ccc(C)cc1	-3	35*	7	21	8
CCOC(=O)C1CCCN(C(=O)Cc2c(C(=O)O)[nH]c3ccccc23)C1 (stereo not given)	9	34*	5	8	5
CCN1CC=C2C(C#N)=C(N)C(C#N)(C#N)C(CCc3ccccc3)C2C1 (stereo not given)	25*	26*	10	2	2
O=C(CN1CCN(S(=O)(=O)c2ccc(Br)cc2)CC1)c1ccc(O)c(O)c1	11	29*	9	1	14
O=[N+]([O-])c1cc(-c2ccc(/C=N\n3cnnc3)o2)cc([N+](=O)[O-])c1	27*	1	4	5	3
CCN(CC)c1ccc(/C=C/c2cc(-c3ccccc3)c3ccccc3n2)cc1	25*	-2	-4	4	-5
CCCc1ccc2oc(C(=O)N3CCC(COC)C3)c(C)c2c1 (stereo not given)	27*	5	2	-2	10
CNCC(O)c1ccc(OC(=O)C(C)(C)C)c(OC(=O)C(C)(C)C)c1 (stereo not given)	3	27*	0	1	0
O=C(Nc1cccc(S(=O)(=O)N2CCOCC2)c1)c1c2c(nc3ccccc13)CCC2	27*	-1	6	2	-4
Cc1nnc(SCc2ccccc2)[nH]c1=O	34*	-1	-2	2	5
N#Cc1c(N2CCCC2)nc(N)c2c(N)nc(N3CCCC3)cc12	16	41*	2	63*	59*
CCN(CC)c1nc2ccccc2n(Cc2cccc(OC)c2)c1=O	9	1	-4	3	5
O=C(COC(=O)CCC1CCCC1)Nc1cccc(S(=O)(=O)N2CCOCC2)c1	25*	-2	-2	-2	15
Cc1cccc(NC(=O)CN2CCN(CC(=O)NCc3ccc(Cl)cc3Cl)CC2)c1C	3	4	2	0	7
CN1CCN(S(=O)(=O)c2ccc(Sc3nnc(-c4cccs4)n3-c3ccccc3)nc2)CC1	4	33*	-6	0	-1
Cc1ccccc1NC(=O)Cc1nc(COC(=O)C(NC(=O)c2ccccc2C)C(C)C)cs1 (stereo not given)	10	3	-4	3	5
CC(=O)N1CCN(c2ccc(N3CCN(Cc4ccccc4)[C@@H](C)C3)c(C)c2)[C@@H](C)C1	·	·	4	·	·
CCc1ccc(NC(=O)COC(=O)CC2CCCC2)cc1	26*	2	-4	6	76*
O=C1NC(c2cccc(C(F)(F)F)c2)c2c(-c3ccccc3)n[nH]c21 (stereo not given)	·	·	1	·	·
COc1cccc(NC(=O)C2CCOC2=O)c1 (stereo not given)	-4	·	1	·	·
SMILES	pPAFAH FP inh	PAFAH1B2 FP inh	TCR-CD3 inh	PAFAH1B3 inh	PAFAH2 FP inh
CCc1n[nH]c(=S)n1/N=C/c1ccc(N(C)c2ccccc2)cc1	26*	-6	5	11	-1
Cc1ccc(CCNc2ncnc(Cl)c2N)cc1	·	7	-8	11	0
COc1ccccc1N(C(=O)CNC(=O)c1ccco1)C(C(=O)NC1CCCCC1)c1ccncc1 (stereo not given)	-1	1	-7	5	7
CC(=O)c1ccc(OC(C)C)c(CSc2nc(O)cc(=O)[nH]2)c1	28*	4	7	-4	7
O=c1c2ccccc2sc2ccc(NCCCN3CCOCC3)cc12	16	-11	4	9	7
O=C1CC[C@@H](OCc2ccccc2)CCN1CC[C@H](Sc1ccccc1)c1ccccc1	32*	5	4	-2	33*
CCCCNC(=O)C[C@H]1C[C@@]2(C(=O)OC)C(=C[C@H](COCc3ccccc3)O[C@@H]2C)N(Cc2ccc3c(c2)OCO3)C1=O	·	·	0	·	·
OCCN(Cc1ccccc1)CC(O)COc1ccc(-c2ccccc2)cc1 (stereo not given)	9	2	2	0	8
CCOC(=O)C1C(=O)N(C(=O)c2cncc(Br)c2)CC1c1ccccc1 (stereo not given)	0	4	5	3	13
